Assay results reported in the supplement of paper PMC10933113.
Structures can show the parent of a compound that is named as a salt. ± gives the uncertainty stated by the source.

tested on: THP-1; assay: CD54 surface expression induction over DMSO control (% over DMSO); higher = stronger dendritic cell activation; details: exposure time: 24 h
Procedure: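 hCLAT-like CD54 and CD86 surface expression on THP1 cells after 24 h exposure at a single concentration (highest non-cytotoxic concentration, or 100-200 µM if not cytotoxic). Flow cytometry (iQue) was run on 5,000 live cells.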

Row | SMILES | CD54 surface expression induction
1 | CCN(CC)c1ccc(C(=O)c2ccccc2C(=O)O)c(O)c1 [2-[4-(Diethylamino)-2-hydroxybenzoyl]benzoic acid] (10 µM) | -5.88 ± 5
2 | CC(=O)C1(C)CC2=C(CCCC2(C)C)CC1C (stereo not given) (100 µM) | 4.57 ± 4.8
3 | S=C(NC1CCCCC1)NC1CCCCC1 [N,N'-Dicyclohexylthiourea] (10 µM) | -7.65 ± 5.2
4 | CO[C@@H]1[C@H](OC(=O)/C=C/C=C/C=C/C=C/C(=O)O)CC[C@]2(CO2)[C@H]1[C@@]1(C)O[C@@H]1CC=C(C)C [Fumagillin] (100 µM) | 4.2 ± 4.4
5 | c1ccc2[nH]c(-c3cscn3)nc2c1 [Thiabendazole] (100 µM) | -2.19 ± 1.1
6 | O=C(NS(=O)(=O)/C=C/c1ccccc1)c1ccc(F)cc1Cl (200 µM) | 1.54 ± 2.2
7 | COc1ccc(C(=O)c2ccc(C)cc2)c(O)c1 [Mexenone] (300 µM) | -5.78 ± 3.4
8 | CCCCCCCCCCCCO [1-Dodecanol] (100 µM) | 9.85 ± 8.8
9 | C[n+]1cc2c3c(ccc2c2ccc4cc5c(cc4c21)OCO5)OCO3 [Sanguinarine] (10 µM) | 36 ± 5.9
10 | C=CCOC(Cn1ccnc1)c1ccc(Cl)cc1Cl (stereo not given) [Imazalil sulfate] (100 µM) | 11.6 ± 11
11 | CCCCCCC(C)O (stereo not given) [2-Octanol] (200 µM) | -1.7 ± 0.35
12 | O=C(Nc1ccccc1)c1cc(Cl)ccc1O [5-Chlorosalicylanilide] (10 µM) | -4.26 ± 3.3
13 | CC(C(=O)O)c1ccc(/C=C2\CCCCC2=O)cc1 (stereo not given) [Pelubiprofen] (100 µM) | -1.67 ± 0.26
14 | O=[N+]([O-])c1cc(N(CCO)CCO)ccc1NCCO (200 µM) | 3.92 ± 4.8
15 | Nc1ccccc1N [1,2-Phenylenediamine*] (200 µM) | 161 ± 20
16 | O=C(Nc1ncc([N+](=O)[O-])s1)c1cccs1 [Tenonitrozole] (10 µM) | -7 ± 4.7
17 | CCOc1ccc2nc3cc(N)ccc3c(N)c2c1 [Ethacridine lactate monohydrate] (200 µM) | -29.7 ± 6.5
18 | Oc1ccc2cc(SSc3ccc4cc(O)ccc4c3)ccc2c1 [6-Hydroxy-2-naphthyl disulfide] (100 µM) | 71.9 ± 1.4
19 | CCc1oc2ccccc2c1C(=O)c1cc(I)c(O)c(I)c1 [Benziodarone] (100 µM) | -0.07 ± 0.74
20 | CCCCCCCCCCCCCCCC[N+](C)(C)Cc1ccccc1 [Benzylhexadecyldimethylammonium chloride] (10 µM) | 20.1 ± 7.5

Row | SMILES | CD54 surface expression induction
21 | CCCOc1ccc2[nH]c(NC(=O)OC)nc2c1 [Oxibendazole] (100 µM) | -37.7 ± 6.7
22 | Oc1c(I)cc(Cl)c2cccnc12 [Clioquinol] (100 µM) | 141 ± 67
23 | COc1cc(C(C)(C)C)c(O)c(C(C)(C)C)c1 [2,6-Di-tert-butyl-4-methoxyphenol] (200 µM) | 14.5 ± 0.32
24 | Oc1c(Br)cc(Br)c2cccnc12 [Broxyquinoline] (100 µM) | 49.3 ± 18
25 | CCCCCCCC(=O)Oc1c(Br)cc(C#N)cc1Br [Bromoxynil octanoate] (100 µM) | -3.81 ± 2.4
26 | O=c1cc(-c2ccccc2)oc2ccccc12 [Flavone] (200 µM) | 62.9 ± 14
27 | CC(C)CC(NC(=O)OCC1c2ccccc2-c2ccccc21)C(=O)O (stereo in doubt) [N-(9-Fluorenylmethoxycarbonyl)-L-leucine] (100 µM) | -11.5 ± 0.49
28 | O=C(CCCCCCC(=O)Nc1ccccc1)NO [Vorinostat (SAHA)] (100 µM) | 4.99 ± 15
29 | N=C1C=CC(=C(c2ccc(N)cc2)c2ccc(N)cc2)C=C1 [C.I. Basic Red 9 monohydrochloride] (10 µM) | 10.7 ± 6.1
30 | CCOC(=O)CCC(=O)OCC [Diethyl butanedioate] (200 µM) | -4.24 ± 4.1
31 | Nc1ccc(/N=N/c2ccccc2)c(N)n1 [Phenazopyridine hydrochloride] (100 µM) | -3.19 ± 0.03
32 | CCCCCCCCCCCCOCCO [2-(Dodecyloxy)ethanol] (200 µM) | 34.2 ± 20
33 | CCCCc1ccc2[nH]c(NC(=O)OC)nc2c1 [Parbendazole*] (200 µM) | 262 ± 39
34 | COc1cc(/C=C2\CCC/C(=C\c3ccc(O)c(OC)c3)C2=O)ccc1O [Cyclovalone] (10 µM) | -1.01 ± 3
35 | COc1cc(C(C)C)c2c(c1)S(=O)(=O)N(COc1cc(=O)n3cccc(OCCN4CCCCC4)c3n1)C2=O (100 µM) | 61 ± 55
36 | CCCCCOc1ccccc1/C(=C\SC)n1ccnc1 [Neticonazole] (100 µM) | 17.2 ± 5
37 | COC(=O)Nc1nc2cc(Sc3ccccc3)ccc2[nH]1 [Fenbendazole] (100 µM) | -38.1 ± 4.2
38 | N=C(N)NN=C(/C=C/c1ccc([N+](=O)[O-])o1)/C=C/c1ccc([N+](=O)[O-])o1 [Nitrovin] (10 µM) | 76.1 ± 15
39 | CCCCCCCCCCCCCC[N+](C)(C)C [Tetradonium bromide] (10 µM) | 17.7 ± 3.4
40 | CC(C)(C)c1cc(O)c(C(C)(C)C)cc1O [2,5-Di-tert-butylbenzene-1,4-diol] (100 µM) | 38.2 ± 50
